Data on 40 molecules can be found in PubChem BioAssay (NCI).

Structures are written as SMILES. The panel holds about 83,000 compounds, 20% with a hit somewhere; the sample as a whole holds those more often.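 In brief: 96-well plates, 48 h treatment, single concentration, percent growth endpoint.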 Values without a mark were called inactive. Calls of active or inactive are those of the source. Rule for the calls: active = growth percent below 10; inactive = the rest.

The subject of the test is HL-60(TB) leukemia. The test can be described thus: NCI-60 one-dose screen, 48 h (100 = growth as untreated, 0 = no growth, -100 = all killed). The following applies: 10 µM unless noted.
As to `CNC(=O)c1[nH]cc(-c2ccc(OC)cc2)c1-c1cc(OC)c2c(c1OC)OCO2`, the growth is 96.4%.

Regarding `COc1cccc(C2C3=C(COC3=O)N(CCO)c3cc4c(cc32)OCO4)c1` (stereo not given), the growth was -2.69% (active).

As to `N/C(=N\C(N)=N\c1nc2ccccc2s1)c1ccnc(Cl)c1`, the growth is 1.2% (active).

Turning to `CS(=O)(=O)c1nccc(-c2c(-c3cccc(OCCN4CCOCC4)c3)nc3sccn23)n1`, the growth is 66.4%.

Take `CC/C=C\C/C=C\C[C@H](O)C/C=C1/C(=O)C=C[C@@H]1C/C=C\CCCC(=O)O`: the growth is 32.6%.

Regarding `COc1ccc(C2=C/C(=C\c3ccccc3O)C(=O)N2Cc2ccccc2)cc1`, the growth was 40.9%.

`N#CC1=C(N)Oc2c(sc3c(F)cccc23)C1c1ccc(Cl)cc1` (stereo not given): the growth is -6.14% (active).

For the molecule `C[C@H]1[C@H](C)CC[C@]2(C(=O)O)CC[C@]3(C)C(=CC[C@@H]4[C@@]5(C)C/C(=C/c6cccnc6)[C@H](O)C(C)(C)[C@@H]5CC[C@]43C)[C@H]12`, the growth is -16.5% [100 µM] (active).

`CC(=O)N1N=C(c2ccc(Nc3nc(Nc4ccc(F)cc4)nc(Nc4ccc(F)cc4)n3)cc2)CC1c1cccc([N+](=O)[O-])c1` (stereo not given): the growth was 0% (active).

As for `Cc1cccc2c(=O)c3c(sc12)c(NCc1ccccc1)nc1ccccc13`, the growth is 95.5%.

For `CCN1CCN(c2cc(C)nc(N(CCNc3ccnc4cc(Cl)ccc34)Cc3ccc4c(c3)OCO4)n2)CC1`, the growth is -61.8% (active).

For `FC(F)(F)c1ccccc1-c1cn2c(ccc3ccccc32)n1`, the growth is 48.1%.

Regarding `COc1ccc(C(=O)C(C)C)c2ccccc12`, the growth is 78.9%.

On to `O=Cc1nc2ccccc2[nH]1`, for which the growth is 98%.

As to `O=S(=O)(NCl)c1ccccc1`, the growth is 99.8%.

With `CC[C@@H](C(=O)[C@H](C)[C@H](O)[C@@H](C)[C@H]1O[C@H]([C@@H](CC)C(=O)N(CC)CC)CC[C@H]1C)C1O[C@]2(C=C[C@@H](O)[C@]3(CC[C@@](C)([C@H]4CC[C@](O)(CC)[C@H](C)O4)O3)O2)[C@H](C)C[C@@H]1C` (stereo not given in full), the growth is -28.8% (active).

Take `Nc1ccc2c(c1)C(=O)C(=O)c1c-2nc2ccccn12`: the growth was -47.3% (active).

For the molecule `COc1cc(/C=C\c2cc(OC)c(OC)c(OC)c2)cc(N)c1OC`, the growth is 48.8%.

`CN(C)c1ccc(/C=C/C(=O)c2cccc(Nc3nc(Nc4ccccc4)nc(Nc4ccccc4)n3)c2)cc1`: the growth was 99.9%.

Consider `Cc1cc([C@@H](C)Nc2ccccc2C(=O)O)c2nc(N3CCOCC3)cc(=O)n2c1`, for which the growth is 26.7%.

Take `CC(C)=C1CCC(C)C/C1=N\N=C(N)N` (stereo not given): the growth is 104%.

On to `CC1(C)CC[C@]2(c3nnc(-c4ccncc4)o3)CC[C@]3(C)C(=CC[C@@H]4[C@@]5(C)CCC(=O)C(C)(C)[C@@H]5CC[C@]43C)[C@@H]2C1`, for which the growth was 30.7%.

As to `COc1ccc(-c2cc(=O)c3c(OC)c4ccoc4cc3o2)cc1`, the growth is 117%.

Regarding `Cc1ccc(Nc2cccc3ccccc23)cc1`, the growth was 96.2%.

In the case of `CCN(CC)CCCCNc1c2ccc(Cl)cc2nc2ccc(OC)cc12`, the growth was -34.8% (active).

Regarding `N#Cc1c(-c2ccc(Br)cc2)nc2c(N=Nc3ccc(S(N)(=O)=O)cc3)c(N)nn2c1N`, the growth was 38.1%.

As to `O=C(/C=C/C(=O)c1ccccc1)c1ccccc1`, the growth was 57.3%.

With `S=C1CC(=S)NC(=S)N1`, the growth is 131%.

On to `CC(C)=CCCC(C)c1ccc(C)c2c1OCN(CC1CCNCC1)C2` (stereo not given), for which the growth is 13.8%.

For the molecule `CC(C)C(C#N)(C(C)C)C(C)C`, the growth was 109%.

As to `O=C1c2ccccc2C(=O)c2c1ccc(C(Br)Br)c2[N+](=O)[O-]`, the growth is -37.9% (active).

As for `COc1c2c(cc3c1C(=O)N[C@@H]1[C@@H](O)[C@@H](O)[C@H](O)C[C@@H]31)OCCO2`, the growth is 95.4%.

Consider `CCOC(=O)c1sc(NC(=O)CN2CCC(Cc3ccccc3)CC2)nc1C`, for which the growth was 92%.

As for `COc1ccc(C2CC(c3ccccc3)=NN2C(=O)c2cc(OC)c(OC)c(OC)c2)cc1O` (stereo not given), the growth is -29.3% (active).

`FC(F)(F)c1ccc(-c2nc(-c3nc4cc(Cl)c(Cl)cc4[nH]3)c3ccccn23)cc1`: the growth was 104%.

`CC(C)CCC[C@@H](C)[C@H]1CC[C@H]2[C@@H]3CC=C4c5sc(Nc6cc(C(F)(F)F)cc(C(F)(F)F)c6)nc5CC[C@]4(C)[C@H]3CC[C@]12C`: the growth was 101%.

Regarding `N#C/C(=C\c1ccc(C(F)(F)F)cc1)c1cc2ccccc2[nH]1`, the growth was 89.3%.

With `CCOC(=O)C1=C(C)N2C(=NC3=C(CCCC/C3=C\c3cc(OC)c(OC)c(OC)c3)C2c2cc(OC)c(OC)c(OC)c2)S1` (stereo not given), the growth was 49.9%.

Turning to `CCOC(=O)C(Nc1ccccc1)C(=O)OCC`, the growth is 101%.

As to `CCN(CC)CCOc1ccc(/C(=C(\C)c2ccc(Cl)cc2)c2ccc(Cl)cc2)cc1`, the growth was 41.4%.
